Results reported in PubChem BioAssay (Tox21).
Records with an inconclusive call do not appear. The source holds several records for some structures; these can differ, active in one and inactive in another. The source made the active and inactive calls. Unless noted, calls come from the whole dose curve; as a rule, active = well fitted curve in the direction sought with a large enough effect in the repeat runs; inconclusive = weak or mixed curves; inactive = no such curve, though single readings can be large; an effect the other way counts as inactive or inconclusive.

Columns and labels:
[1] = qHTS assay to identify small molecule agonists of the peroxisome proliferator-activated receptor delta (PPARd) signaling pathway - cell viability counter screen (AID 743211); details: PPARd-bla HEK293H viability, CellTiter-Glo luminescence, 17 h; series mostly up to 62.6 µM; note: nearly all actives have a fitted effect of over 55% in size
Procedure, shortened: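 Multiplexed format: after the 2 h room-temperature LiveBLAzer B/G FRET step, CellTiter-Glo was added to the same wells. Luminescence after 30 min gave cell viability; compound exposure was 17 h at 37C.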

[2] = biological target: Peroxisome proliferator-activated receptor delta (Homo sapiens) (UniProt Q03181); experiment: qHTS assay to identify small molecule agonists of the peroxisome proliferator-activated receptor delta (PPARd) signaling pathway (AID 743212; calls by dose curve); details: HEK293H PPARd-UAS-bla, beta-lactamase FRET ratio, 17 h; series mostly up to 62.6 µM
Chain of Peroxisome proliferator-activated receptor delta (Homo sapiens) (Q03181 whole entry, looked up): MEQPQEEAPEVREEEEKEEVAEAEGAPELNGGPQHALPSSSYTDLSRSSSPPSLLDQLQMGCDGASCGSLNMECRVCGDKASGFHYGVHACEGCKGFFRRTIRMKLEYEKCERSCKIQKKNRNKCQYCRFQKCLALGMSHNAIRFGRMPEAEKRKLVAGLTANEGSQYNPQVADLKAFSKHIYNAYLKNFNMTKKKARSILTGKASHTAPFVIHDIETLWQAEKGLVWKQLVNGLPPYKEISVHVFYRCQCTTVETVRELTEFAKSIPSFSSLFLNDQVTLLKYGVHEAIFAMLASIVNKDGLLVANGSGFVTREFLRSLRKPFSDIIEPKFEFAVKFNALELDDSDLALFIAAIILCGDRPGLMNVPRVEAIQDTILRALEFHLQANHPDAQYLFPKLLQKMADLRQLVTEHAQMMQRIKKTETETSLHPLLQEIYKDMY
Procedure, shortened: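 HEK293H UAS-bla reporter cells, human PPARd system; compounds delivered in DMSO after 5 h plating, then at 37 C. Beta-lactamase FRET read, 2 h RT substrate step.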

[3] = qHTS assay to identify small molecule antagonists of the peroxisome proliferator-activated receptor delta (PPARd) signaling pathway - cell viability counter screen (AID 743213); details: PPARd-bla HEK293H viability, CellTiter-Glo luminescence, 17 h; series mostly up to 62 µM; note: nearly all actives have a fitted effect of over 50% in size
Procedure, shortened: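 PPARd-bla HEK293H cells were treated with compounds plus agonist L165041 (300 nM final) for 17 h at 37 C. Viability was then read in the same wells by CellTiter-Glo luminescence after 30 min at room temperature.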

[4] = biological target: Peroxisome proliferator-activated receptor delta (Homo sapiens) (UniProt Q03181); experiment: qHTS assay to identify small molecule antagonists of the peroxisome proliferator-activated receptor delta (PPARd) signaling pathway (AID 743215; active = well fitted inhibition curve with a large enough effect in the signal ratio in the repeat runs, not every such curve was filed as active; the % refers to the signal ratio;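 note: cells stimulated with agonist L165041 at 300 nM final during compound exposure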; note: potency is the fitted concentration of half-maximal effect); details: HEK293H PPARd-UAS-bla, beta-lactamase FRET ratio, antagonist, 17 h; series mostly up to 62 µM
Procedure, shortened: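 PPARd UAS-bla HEK293H cells were pre-incubated 5 h at 37 C, then given test compounds in DMSO plus agonist L165041 (300 nM final). After 17 h at 37 C, beta-lactamase FRET substrate was added; fluorescence read after 2 h at room temperature.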

[5] = qHTS assay to identify small molecule agonists of the farnesoid-X-receptor (FXR) signaling pathway - cell viability counter screen (AID 743218); details: FXR-bla HEK293T viability, CellTiter-Glo luminescence, 16 h; series mostly up to 62.6 µM; note: nearly all actives have a fitted effect of over 45% in size
Procedure, shortened: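 FXR-UAS-bla HEK 293T cells, plated 5 h at 37 C, were exposed to compounds for 16 h at 37 C. CellTiter-Glo was then added to the same wells as the bla readout; luminescence read after 30 min at room temperature.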

[6] = qHTS assay to identify small molecule antagonists of the farnesoid-X-receptor (FXR) signaling pathway - cell viability counter screen (AID 743221; active = well fitted cell-killing curve with a large enough effect in the repeat runs, not every such curve was filed as active; note: nearly all actives have a fitted effect of over 50% in size); details: FXR-bla HEK293T viability, CellTiter-Glo luminescence, 16 h; series mostly up to 62.6 µM
Procedure, shortened: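 CellTiter-Glo, 30 min RT, luminescence; same wells as the LiveBLAzer FRET read. Cells: FXR-UAS-bla HEK 293T. Treatment: compound with chenodeoxycholic acid 50 uM final, 16 h at 37 C.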

[7] = biological target: Vitamin D3 receptor (Homo sapiens) (UniProt P11473); experiment: qHTS assay to identify small molecule agonists of the vitamin D receptor (VDR) signaling pathway (AID 743222; calls by dose curve); details: HEK293T VDR-UAS-bla, beta-lactamase FRET ratio, 16 h; series mostly up to 63.5 µM
Chain of Vitamin D3 receptor (Homo sapiens) (P11473 whole entry, looked up): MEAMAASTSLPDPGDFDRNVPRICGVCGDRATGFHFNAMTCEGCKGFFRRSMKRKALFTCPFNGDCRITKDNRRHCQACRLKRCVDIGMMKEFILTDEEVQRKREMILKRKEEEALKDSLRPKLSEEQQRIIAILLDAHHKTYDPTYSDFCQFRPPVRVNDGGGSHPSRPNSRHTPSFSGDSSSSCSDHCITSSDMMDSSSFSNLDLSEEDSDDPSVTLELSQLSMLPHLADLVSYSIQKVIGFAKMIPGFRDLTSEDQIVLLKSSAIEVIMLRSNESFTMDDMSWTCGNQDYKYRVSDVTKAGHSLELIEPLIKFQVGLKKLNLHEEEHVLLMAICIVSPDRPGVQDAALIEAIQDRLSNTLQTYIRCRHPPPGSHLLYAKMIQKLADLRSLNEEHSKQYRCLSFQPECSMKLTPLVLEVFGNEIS
Procedure, shortened: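 VDR-bla cells were plated 4 h at 37C/5% CO2, then exposed to compounds in DMSO for 16 h. After LiveBLAzer B/G FRET substrate addition and 2 h at room temperature, beta-lactamase reporter fluorescence was read.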

[8] = biological target: Vitamin D3 receptor (Homo sapiens) (UniProt P11473); experiment: qHTS assay to identify small molecule antagonists of the vitamin D receptor (VDR) signaling pathway (AID 743223; active = well fitted inhibition curve with a large enough effect in the signal ratio in the repeat runs, not every such curve was filed as active; the % refers to the signal ratio); details: VDR-UAS-bla HEK293T, beta-lactamase FRET ratio, 16 h; series mostly up to 61 µM
Procedure, shortened: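 After VDR-bla cells are plated and left 4 h at 37C, DMSO-dissolved compounds and 3 nM (final) calcitriol agonist are added. Incubation continues 16 h at 37C; FRET beta-lactamase substrate then develops 2 h at room temperature.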

[9] = biological target: Bile acid receptor (Homo sapiens) (UniProt Q96RI1); experiment: qHTS assay to identify small molecule antagonists of the farnesoid-X-receptor (FXR) signaling pathway (AID 743217; active = well fitted inhibition curve with a large enough effect in the signal ratio in the repeat runs, not every such curve was filed as active; the % refers to the signal ratio); details: HEK293T FXR-UAS-bla, beta-lactamase ratio, CDCA-stimulated, 16 h; series mostly up to 62.6 µM
Chain of Bile acid receptor (Homo sapiens) (Q96RI1 whole entry, looked up): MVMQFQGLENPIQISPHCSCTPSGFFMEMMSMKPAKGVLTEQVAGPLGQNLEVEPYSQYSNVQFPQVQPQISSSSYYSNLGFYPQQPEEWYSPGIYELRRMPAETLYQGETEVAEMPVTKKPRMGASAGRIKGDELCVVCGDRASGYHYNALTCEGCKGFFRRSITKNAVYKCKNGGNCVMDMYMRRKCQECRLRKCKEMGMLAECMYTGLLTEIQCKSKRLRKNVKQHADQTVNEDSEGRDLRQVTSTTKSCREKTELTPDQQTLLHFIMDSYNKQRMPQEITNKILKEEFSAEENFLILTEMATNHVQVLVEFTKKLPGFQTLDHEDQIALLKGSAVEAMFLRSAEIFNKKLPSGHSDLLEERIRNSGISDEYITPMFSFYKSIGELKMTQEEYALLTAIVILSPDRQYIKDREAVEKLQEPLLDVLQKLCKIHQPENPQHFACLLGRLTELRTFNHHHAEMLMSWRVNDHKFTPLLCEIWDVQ
Procedure, shortened: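 FXR-UAS-bla HEK 293T cells pre-incubated 5 h at 37 °C, then exposed to compounds with chenodeoxycholic acid (50 uM final) for 16 h at 37 °C. Beta-lactamase reporter read by LiveBLAzer B/G FRET substrate fluorescence after 2 h at room temperature.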

[10] = biological target: Bile acid receptor (Homo sapiens) (UniProt Q96RI1); experiment: qHTS assay to identify small molecule agonists of the farnesoid-X-receptor (FXR) signaling pathway (AID 743220; active = well fitted activation curve with a large enough effect in the signal ratio in the repeat runs, not every such curve was filed as active; the % refers to the signal ratio); details: HEK293T FXR-UAS-bla, beta-lactamase FRET ratio, 16 h; series mostly up to 62.6 µM
Procedure, shortened: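 Beta-lactamase reporter under UAS control in GeneBLAzer FXR HEK 293T cells (5000/well) measured with LiveBLAzer FRET substrate after 2 h at room temperature. Compound exposure lasted 16 h at 37C.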

Measured: Potency

CCNc1nc(NC(C)C)nc(SC)n1
not listed: [9] | [10]
inactive: all other assays above

CCCN(CCC)c1c([N+](=O)[O-])cc(C(F)(F)F)cc1[N+](=O)[O-]
not listed: [5]
inactive: all other assays above

Cc1ccc(N)cc1N
not listed: [5]
inactive: all other assays above

CCC12COCN1COC2
not listed: [9] | [10]
inactive: all other assays above

O=S(=O)(c1ccc(O)cc1)c1ccc(O)cc1
inactive: all assays above

COC(=O)c1ccccc1N
not listed: [5] | [9] | [10]
inactive: all other assays above

CCCCCCCCCl
inactive: all assays above

ClCc1cccnc1
inactive: all assays above

O=Cc1cccc(Oc2ccccc2)c1
not listed: [9] | [10]
inactive: all other assays above

CCCCCCCCCCCC#N
inactive: all assays above

COc1ccc2c3c1O[C@H]1[C@@H](O)C=C[C@H]4[C@@H](C2)N(C)CC[C@@]341
active: [4] 42.6 µM
inactive: all other assays above

Nc1ccc(Oc2ccc(N)cc2)cc1
inactive: [1] | [2] | [3] | [4] | [5] | [6]

c1ccc2c(c1)oc1ccccc12
not listed: [9] | [10]
inactive: all other assays above

O=[N+]([O-])c1ccc([As](=O)(O)O)cc1
not listed: [9] | [10]
inactive: all other assays above

CC(C)N1C(=O)c2ccccc2NS1(=O)=O
not listed: [8] | [9] | [10]
inactive: all other assays above

Clc1ccc(Cl)cc1
not listed: [9] | [10]
inactive: all other assays above

CCCN(CCC)N=O
not listed: [5] | [9] | [10]
inactive: all other assays above

CC(C)C1(C)N=C(c2nc3ccccc3cc2C(=O)O)NC1=O (centres undefined)
inactive: all assays above

Clc1ccccc1Cl
inactive: all assays above

CCN(CC)CCO
inactive: [1] | [2] | [3] | [4] | [5] | [6]

Nc1ccc(Cc2ccc(N)cc2)cc1
not listed: [5]
inactive: all other assays above

CCCC1COC(Cn2cncn2)(c2ccc(Cl)cc2Cl)O1 (centres undefined)
inactive: all assays above

CC1C=[C-]C=C1.[C-]#[O+].[C-]#[O+].[C-]#[O+].[Mn]
not listed: [5]
inactive: all other assays above

COC(=O)NC(=S)Nc1ccccc1NC(=S)NC(=O)OC
inactive: all assays above

CN(C)CCO
not listed: [9] | [10]
inactive: all other assays above

CCCCN(CC)C(=O)SCCC
not listed: [5]
inactive: all other assays above

CCC[N+](=O)[O-]
inactive: all assays above

CC(Br)C(=O)O (centres undefined)
not listed: [9] | [10]
inactive: all other assays above

BrCCBr
not listed: [9] | [10]
inactive: all other assays above

C=CC(N)=O
not listed: [9] | [10]
inactive: all other assays above

Nc1c(Cl)c(Cl)nc(C(=O)O)c1Cl
inactive: [1] | [2] | [3] | [4] | [6]

CC(C)(C)OOC(=O)c1ccccc1
not listed: [9] | [10]
inactive: all other assays above

O=c1[nH]c(=O)[nH]c(=O)[nH]1
not listed: [9] | [10]
inactive: all other assays above

CCOP(=S)(OCC)SCCSCC
inactive: [1] | [2] | [3] | [4] | [5] | [6]

C1CC2OC2CC1C1CO1 (centres undefined)
not listed: [5]
inactive: all other assays above

CNC(=O)Oc1ccccc1OC(C)C
not listed: [9] | [10]
inactive: all other assays above

CCCCN(CCCC)SN(C)C(=O)Oc1cccc2c1OC(C)(C)C2
not listed: [5] | [9] | [10]
inactive: all other assays above

Nc1ccc(Br)cc1
not listed: [4] | [7] | [8]
inactive: all other assays above

C=C(C)CCl
not listed: [4]
inactive: all other assays above

c1ccc(-c2ccccc2)cc1
inactive: [1] | [2] | [3] | [9] | [10] | [6]

CCC[CH2][Sn]([Cl])([Cl])[Cl]
not listed: [4] | [7] | [8]
inactive: all other assays above

CCOC(=O)c1ccccc1C(=O)OCC
not listed: [4] | [9] | [10]
inactive: all other assays above

Cc1cc(Cl)ccc1O
not listed: [4] | [5]
inactive: all other assays above

COCCl
not listed: [4]
inactive: all other assays above

Cc1ccccc1O
not listed: [5] | [9] | [10]
inactive: all other assays above

CN(C)[C@@H]1C(=O)C(C(N)=O)=C(O)[C@@]2(O)C(=O)C3=C(O)c4c(O)cccc4[C@@](C)(O)[C@H]3C[C@@H]12
inactive: [1] | [2] | [3] | [5] | [10] | [6]

CC(C)NC(=O)N1CC(=O)N(c2cc(Cl)cc(Cl)c2)C1=O
inactive: [1] | [2] | [3] | [5] | [6]

CN(N=O)c1ccccc1
not listed: [4]
inactive: all other assays above

CC(C#N)CCC#N (centres undefined)
not listed: [5] | [9] | [10]
inactive: all other assays above

COC(=O)NS(=O)(=O)c1ccc(N)cc1
not listed: [4] | [9] | [10]
inactive: all other assays above

CN=C=S
not listed: [4]
inactive: all other assays above

C[C@]12CC[C@H]3[C@@H](CC[C@@]45O[C@@H]4C(O)=C(C#N)C[C@]35C)[C@@H]1CC[C@@H]2O
inactive: [1] | [2] | [3] | [5] | [6] | [7]

Cc1cccc([N+](=O)[O-])c1
not listed: [4]
inactive: all other assays above

CC(C)(C)C(O)(CCc1ccc(Cl)cc1)Cn1cncn1 (centres undefined)
not listed: [5] | [9] | [10]
inactive: all other assays above

CC1OC(C)OC(C)O1 (centres undefined)
not listed: [4] | [7] | [8]
inactive: all other assays above

OC(O)C(Cl)(Cl)Cl
not listed: [4] | [7] | [8]
inactive: all other assays above

NCCc1ccc(O)cc1
inactive: [1] | [2] | [3] | [5] | [6]

O=[N+]([O-])c1ccc(Oc2ccc(Cl)cc2Cl)cc1
not listed: [5] | [9] | [10]
inactive: all other assays above

CC(C)(Cl)Cl
not listed: [4] | [9] | [10]
inactive: all other assays above

CCNc1nc(NC(C)(C)C)nc(SC)n1
not listed: [4]
inactive: all other assays above

O=S(=O)(c1ccc(Cl)cc1)c1cc(Cl)c(Cl)cc1Cl
not listed: [4]
inactive: all other assays above

CC(C)OC(=O)Nc1cccc(Cl)c1
not listed: [4]
inactive: all other assays above

Cc1ccc([N+](=O)[O-])cc1C
not listed: [4] | [5]
inactive: all other assays above

O=c1n(Cl)c(=O)n(Cl)c(=O)n1Cl
not listed: [5] | [9] | [10]
inactive: all other assays above

O=c1[nH]c2ccccc2c(=O)o1
not listed: [4]
inactive: all other assays above

O=C1CCCN1
inactive: [1] | [2] | [3] | [9] | [10] | [6]

C=CCO
inactive: [1] | [2] | [3] | [5] | [6]

CC(C)=C[C@@H]1[C@@H](C(=O)OCc2coc(Cc3ccccc3)c2)C1(C)C
not listed: [4] | [5] | [9]
inactive: all other assays above

O=NN1CCCC1
not listed: [4] | [5]
inactive: all other assays above

COP(N)(=O)SC (centres undefined)
not listed: [4]
inactive: all other assays above

CC(C)(C)OOC(C)(C)C
not listed: [4] | [7] | [8]
inactive: all other assays above

C#CC(C)(C)NC(=O)c1cc(Cl)cc(Cl)c1
not listed: [4] | [9] | [10]
inactive: all other assays above

O=[N+]([O-])c1ccccc1
inactive: [1] | [2] | [3] | [5] | [6]

CON(C)C(=O)Nc1ccc(Cl)c(Cl)c1
inactive: [4]

CCOP(=S)(OCC)Oc1cnc2ccccc2n1
inactive: [4]
